{"source": "the antibiotic and cytotoxicity screens of Wong et al. (2023)", "note": "About 1,500 (3.8%) of roughly 39,000 compounds were called active. The sample as a whole holds a higher share of actives than the screen did.", "data": [{"test_system": "HSkMC (human skeletal muscle cells)", "assay": "cytotoxicity call (relative viability < 0.9)", "settings": "10 µM", "values": [{"molecule": "COc1cccc(NC(=O)N(C)C[C@@H]2Oc3cc(C#Cc4ccncc4)ccc3S(=O)(=O)N([C@H](C)CO)C[C@@H]2C)c1", "cytotoxicity call": "inactive"}, {"molecule": "C[C@H]1CN([C@@H](C)CO)C(=O)c2cc(NC(=O)Nc3ccc4c(c3)OCO4)ccc2O[C@@H]1CN(C)C(=O)Nc1cccc2ccccc12", "cytotoxicity call": "inactive"}, {"molecule": "NCC1(c2cccs2)CCCC1", "cytotoxicity call": "inactive"}, {"molecule": "CCN1C(=O)[C@H]2[C@H]3[C@H](O)[C@H](O)C/C(=N\\OC[C@@H](O)COCc4ccco4)[C@@H]3CC[C@H]2C1=O", "cytotoxicity call": "inactive"}, {"molecule": "C[C@H](CO)N1C[C@H](C)[C@@H](CN(C)S(=O)(=O)c2cn(C)cn2)Oc2ccc(NC(=O)NC3CCCCC3)cc2C1=O", "cytotoxicity call": "inactive"}, {"molecule": "O=C(C[C@H]1CC[C@@H]2[C@H](COC[C@H](O)CN2S(=O)(=O)c2cccc(F)c2)O1)NCCCN1CCOCC1", "cytotoxicity call": "inactive"}, {"molecule": "O=C(C[C@@H]1C=C[C@@H](NC(=O)c2cccc(F)c2)[C@H](CO)O1)NCCN1CCCC1", "cytotoxicity call": "inactive"}, {"molecule": "C[C@@H]1CN([C@@H](C)CO)C(=O)Cc2cc(NC(=O)Nc3ccc(C(F)(F)F)cc3)ccc2O[C@@H]1CN(C)Cc1ccccc1", "cytotoxicity call": "active"}, {"molecule": "C[C@@H]1CN([C@@H](C)CO)C(=O)Cc2cc(NC(=O)CCN3CCOCC3)ccc2O[C@H]1CN(C)Cc1ccccc1", "cytotoxicity call": "inactive"}, {"molecule": "COCC(=O)N1C[C@@H](C)[C@@H](OC)CN(C)C(=O)c2ccc(NC(=O)Nc3cccc(F)c3)cc2OC[C@@H]1C", "cytotoxicity call": "inactive"}, {"molecule": "C[C@H](CO)N1C[C@H](C)[C@H](CN(C)C(=O)Nc2ccc(F)cc2)Oc2c(NC(=O)Nc3ccc(C(F)(F)F)cc3)cccc2C1=O", "cytotoxicity call": "active"}, {"molecule": "COc1cc(-c2cc(=O)c3c(s2)N(Cc2ccco2)[C@@H](c2ccc(O)c(OC)c2)CC3=O)ccc1O", "cytotoxicity call": "inactive"}, {"molecule": "CC(C)(C)NC(=O)C[n+]1cccc(/C=N/O)c1", "cytotoxicity call": "inactive"}, {"molecule": "Cc1ccc(S(=O)(=O)Nc2ccc3c(c2)C(=O)N([C@H](C)CO)C[C@@H](C)[C@H](CN(C)Cc2ccccc2)OCCCC[C@@H](C)O3)cc1", "cytotoxicity call": "inactive"}, {"molecule": "CC[C@H](C)[C@@H]([C@@H](CC(=O)N1CCC[C@H]1[C@H](OC)[C@@H](C)C(=O)N[C@@H](Cc1ccccc1)c1nccs1)OC)N(C)C(=O)[C@@H](NC(=O)[C@H](C(C)C)N(C)C)C(C)C", "cytotoxicity call": "active"}, {"molecule": "COc1ccc(NC(=O)N(C)C[C@H]2Oc3ccc(NC(=O)Nc4cccc5ccccc45)cc3C(=O)N([C@@H](C)CO)C[C@H]2C)cc1", "cytotoxicity call": "inactive"}, {"molecule": "Cc1ccc(S[C@]2(C(=O)NC(C)C)CC(=O)N(Cc3ccccc3C(F)(F)F)[C@@H]2c2ccc(CO)cc2)cc1", "cytotoxicity call": "inactive"}, {"molecule": "Cc1cc(C)nc(NS(=O)(=O)c2ccc(NC(=O)c3cccn(OCc4ccc(F)cc4)c3=O)cc2)n1", "cytotoxicity call": "inactive"}, {"molecule": "C[C@H]1CCCCO[C@H](CN(C)Cc2ccccc2)[C@@H](C)CN([C@@H](C)CO)C(=O)c2cc(NC(=O)C3CCCCC3)ccc2O1", "cytotoxicity call": "inactive"}, {"molecule": "C[C@@H]1CN([C@@H](C)CO)C(=O)c2cc(NC(=O)CCC(F)(F)F)ccc2O[C@@H](C)CCCCO[C@@H]1CN(C)C(=O)CCC(F)(F)F", "cytotoxicity call": "inactive"}, {"molecule": "C[C@H](CO)N1C[C@H](C)[C@H](CN(C)C(=O)Nc2ccc(F)cc2)OCCCC[C@H](C)Oc2ccc(NC(=O)Nc3ccc(F)cc3)cc2C1=O", "cytotoxicity call": "inactive"}, {"molecule": "COc1ccc2c3c(n(c2c1)C)[C@H](CO)N(C[C@]13CCN(CC1)C(=O)CN(C)C)S(=O)(=O)C", "cytotoxicity call": "inactive"}, {"molecule": "O=C(CS)NCCCCCNC(=O)[C@@H]1C[C@@H]2C(=O)N[C@@H](Cc3ccccc3)C(=O)N2[C@@H]1c1ccc(O)cc1", "cytotoxicity call": "inactive"}, {"molecule": "C[C@@H]1CCCCO[C@@H](CN(C)S(=O)(=O)c2ccc(F)cc2)[C@@H](C)CN([C@@H](C)CO)C(=O)c2cc(NC(=O)Nc3ccc(F)cc3)ccc2O1", "cytotoxicity call": "inactive"}, {"molecule": "C[C@@H]1CN([C@H](C)CO)C(=O)c2cc(NC(=O)Cn3cnnn3)ccc2O[C@@H]1CN(C)C(=O)Nc1ccc(C(F)(F)F)cc1", "cytotoxicity call": "inactive"}, {"molecule": "C[C@@H]1CCCCO[C@@H](CN(C)S(=O)(=O)c2ccc(F)cc2)[C@@H](C)CN([C@H](C)CO)C(=O)c2cc(NC(=O)c3ccccc3)ccc2O1", "cytotoxicity call": "inactive"}, {"molecule": "CCS(=O)(=O)NCC[C@H]1CC[C@@H](NS(=O)(=O)c2ccccc2C)[C@@H](CO)O1", "cytotoxicity call": "inactive"}, {"molecule": "Nn1c(-c2ccncc2)nncc1=O", "cytotoxicity call": "inactive"}, {"molecule": "COc1ccccc1S(=O)(=O)N[C@H]1C=C[C@@H](CC(=O)N2CCN(C)CC2)O[C@H]1CO", "cytotoxicity call": "inactive"}, {"molecule": "COc1ccc2c3c([nH]c2c1)[C@@H](CO)N(Cc1ccc(cc1)Cl)C[C@]13CCN(CC1)Cc1nccs1", "cytotoxicity call": "inactive"}, {"molecule": "O=C(O)c1ccc(O)c(O)c1", "cytotoxicity call": "inactive"}, {"molecule": "COc1ccc([Si](C)(C)[C@@H]2[C@@H](CC(=O)N(CCO)Cc3ccccc3)O[C@]3(C(=O)N(C)c4c(Br)cc(C)cc43)[C@H]2C)cc1", "cytotoxicity call": "inactive"}, {"molecule": "C[C@@H]1CCCCO[C@H](CN(C)C(=O)Nc2ccc(C(F)(F)F)cc2)[C@@H](C)CN([C@@H](C)CO)C(=O)c2cc(NS(=O)(=O)c3ccc(Cl)cc3)ccc2O1", "cytotoxicity call": "active"}, {"molecule": "C[C@@H]1CN([C@H](C)CO)C(=O)c2cccc(NS(=O)(=O)c3ccc(Cl)cc3)c2O[C@H]1CN(C)C(=O)Nc1ccc(C(F)(F)F)cc1", "cytotoxicity call": "inactive"}, {"molecule": "Cc1noc(C)c1NC(=O)N(C)C[C@H]1Oc2c(NS(=O)(=O)c3cn(C)cn3)cccc2C(=O)N([C@@H](C)CO)C[C@H]1C", "cytotoxicity call": "inactive"}, {"molecule": "Cc1noc(C)c1S(=O)(=O)N(C)C[C@@H]1Oc2ccc(NC(=O)CCC(F)(F)F)cc2CC(=O)N([C@@H](C)CO)C[C@H]1C", "cytotoxicity call": "inactive"}, {"molecule": "O=C(O)c1ccc(N2CCCS2(=O)=O)cc1", "cytotoxicity call": "inactive"}, {"molecule": "C[C@@H]1CN([C@@H](C)CO)C(=O)Cc2cc(NC(=O)NC3CCCCC3)ccc2O[C@H]1CN(C)Cc1ccc(C(=O)Nc2ccccc2N)cc1", "cytotoxicity call": "inactive"}, {"molecule": "COc1ccc(CN(C)C[C@@H]2OCCCC[C@H](C)Oc3ccc(NC(=O)Nc4ccc(F)cc4)cc3C(=O)N([C@H](C)CO)C[C@@H]2C)cc1", "cytotoxicity call": "inactive"}, {"molecule": "C[C@H]1CN([C@@H](C)CO)C(=O)Cc2cc(NS(C)(=O)=O)ccc2O[C@@H]1CN(C)C(=O)Nc1ccc2c(c1)OCO2", "cytotoxicity call": "inactive"}, {"molecule": "COc1ccc(N(C(=O)CCl)[C@@H](C(=O)NCCc2ccccc2)c2ccc(Cl)s2)cc1Cl", "cytotoxicity call": "active"}, {"molecule": "C[C@@H]1CCCCO[C@H](CN(C)C(=O)CCC(F)(F)F)[C@@H](C)CN([C@H](C)CO)C(=O)c2cc(NC(=O)c3ccccc3)ccc2O1", "cytotoxicity call": "inactive"}, {"molecule": "C[C@@H]1CN([C@H](C)CO)C(=O)c2cc(C#Cc3ccccc3F)cnc2O[C@H]1CN(C)S(=O)(=O)c1ccccc1F", "cytotoxicity call": "inactive"}, {"molecule": "C[C@@H]1CN([C@H](C)CO)C(=O)Cc2cc(NS(=O)(=O)c3ccc(Cl)cc3)ccc2O[C@H]1CN(C)Cc1ccc(Cl)c(Cl)c1", "cytotoxicity call": "active"}, {"molecule": "c1cc(CCN2CCNCC2)ccn1", "cytotoxicity call": "inactive"}, {"molecule": "COc1ccc(CCN(C)CCCOc2ccc(S(=O)(=O)c3c(C(C)C)cn4ccccc34)cc2)cc1OC", "cytotoxicity call": "active"}, {"molecule": "C[C@@H]1CN([C@H](C)CO)C(=O)c2cc(NC(=O)Nc3cccc4ccccc34)ccc2O[C@@H](C)CCCCO[C@@H]1CN(C)CC1CCCCC1", "cytotoxicity call": "active"}, {"molecule": "C[C@H]1CN([C@@H](C)CO)C(=O)Cc2cc(NC(=O)c3ccncc3)ccc2O[C@@H]1CN(C)S(=O)(=O)c1cn(C)cn1", "cytotoxicity call": "inactive"}, {"molecule": "CCS(=O)(=O)N[C@H]1C=C[C@@H](CC(=O)NCc2ccc(Cl)cc2)O[C@@H]1CO", "cytotoxicity call": "inactive"}, {"molecule": "COc1ccc2c3c([nH]c2c1)[C@H](CO)N(C[C@]13CCN(CC1)C(=O)Nc1ccccc1)C(=O)Nc1ccc(cc1)F", "cytotoxicity call": "inactive"}, {"molecule": "Cl.Nc1c2c(nc3ccccc13)CCCC2", "cytotoxicity call": "inactive"}, {"molecule": "C[C@H]1CN([C@@H](C)CO)C(=O)c2c(c3ccccc3n2C)-c2ccccc2CO[C@@H]1CN(C)Cc1cccc(C(F)(F)F)c1", "cytotoxicity call": "active"}, {"molecule": "COc1ccc(NC(=O)Nc2ccc3c(c2)C(=O)N([C@@H](C)CO)C[C@@H](C)[C@@H](CN(C)C(=O)Nc2cccc4ccccc24)O3)cc1", "cytotoxicity call": "active"}, {"molecule": "O=C(C[C@H]1CC[C@@H]2[C@H](COC[C@H](O)CN2S(=O)(=O)c2ccc(Cl)cc2)O1)NCCN1CCCC1", "cytotoxicity call": "inactive"}, {"molecule": "C[C@@H]1CN([C@H](C)CO)C(=O)Cc2cc(NC(=O)Nc3ccc(C(F)(F)F)cc3)ccc2O[C@@H]1CN(C)Cc1ccc2c(c1)OCO2", "cytotoxicity call": "active"}, {"molecule": "C[C@H](CO)N1C[C@H](C)[C@H](CN(C)Cc2ccc(C(F)(F)F)cc2)Oc2ccc(NC(=O)Nc3ccc4c(c3)OCO4)cc2CC1=O", "cytotoxicity call": "inactive"}, {"molecule": "Cc1ccc(S(=O)(=O)Nc2ccc3c(c2)C(=O)N([C@@H](C)CO)C[C@H](C)[C@@H](CN(C)Cc2ccc(Cl)c(Cl)c2)OCCCC[C@H](C)O3)cc1", "cytotoxicity call": "active"}, {"molecule": "COc1ccc(NC(=O)Nc2ccc3c(c2)C(=O)N([C@@H](C)CO)C[C@H](C)[C@@H](CN(C)Cc2ccc(-c4ccccc4)cc2)O3)cc1", "cytotoxicity call": "active"}, {"molecule": "O=C(C[C@@H]1C[C@@H]2c3cc(NC(=O)C4CCOCC4)ccc3O[C@@H]2[C@H](CO)O1)NCCN1CCCCC1", "cytotoxicity call": "inactive"}, {"molecule": "Cc1noc(C)c1S(=O)(=O)N(C)C[C@@H]1Oc2ccc(NC(=O)C3CC3)cc2CC(=O)N([C@H](C)CO)C[C@@H]1C", "cytotoxicity call": "inactive"}, {"molecule": "C[C@H]1CN([C@@H](C)CO)C(=O)c2cccc(NC(=O)Nc3ccc4c(c3)OCO4)c2O[C@H]1CN(C)Cc1ccc(-c2ccccc2)cc1", "cytotoxicity call": "inactive"}, {"molecule": "COCC#Cc1ccc2c(c1)O[C@@H](CN(C)C(=O)COC)[C@@H](C)CN([C@H](C)CO)S2(=O)=O", "cytotoxicity call": "inactive"}, {"molecule": "C[C@H]1CN([C@@H](C)CO)C(=O)c2cc(NC(=O)Nc3ccccc3)ccc2O[C@H]1CN(C)Cc1ccc(Cl)c(Cl)c1", "cytotoxicity call": "active"}, {"molecule": "C[C@@H]1CCCCO[C@@H](CN(C)C)[C@@H](C)CN([C@H](C)CO)C(=O)c2cc(NC(=O)Nc3ccc(C(F)(F)F)cc3)ccc2O1", "cytotoxicity call": "inactive"}, {"molecule": "C[C@@H]1CN([C@H](C)CO)C(=O)c2cc(NS(=O)(=O)c3ccc(Cl)cc3)ccc2O[C@@H](C)CCCCO[C@H]1CN(C)C(=O)Nc1ccc(C(F)(F)F)cc1", "cytotoxicity call": "active"}]}]}
